Test results reported in PubChem BioAssay AID1508622 (National Center for Advancing Translational Sciences (NCATS), 2021).
Active and inactive are the calls of the source. Calls come from the whole dose curve; as a rule, active = well fitted activation curve with a large enough effect; inconclusive = small, poorly fitted or top-dose-only effect; inactive = no such curve, though single readings can be large or run the other way.

experiment: Confirmatory qHTS for Identification of Small Molecule Activators of Huntingtin-Antisense Promoter Activity; settings: HEK293 HTT-AS promoter firefly luciferase reporter, 24 h; series mostly up to 57.5 µM; activity change, positive = activation: at the top concentration
Summary of the method: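 Activity normalized between vehicle control (0%) and zero RLU (-100%) from firefly luminescence (Dual-Glo). Compounds, up to 57.5 uM final, incubated 24 h at 37C on HEK293 reporter cells plated 24 h earlier.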

Activity change, positive = activation, inactive:
CCCOCc1cc(CN2CCN(c3cccc(Cl)c3)CC2)c(O)c2ncccc12 -37.8%, CCOc1ccc(CCNC(=O)c2cccc(-n3c(C)nc4cccnc43)c2)cc1 -25.8%, CCCCN1CC(c2nc3ccccc3n2CCCCOc2ccc(C)c(C)c2)CC1=O (stereo not drawn) -42.6%, COc1cccc(N2CCN(C(=O)c3ccc4nc(N5CCC(C)CC5)sc4c3)CC2)c1 -71.7%, Cc1cccc(N2CCN(S(=O)(=O)c3ccc(F)c(C(=O)Nc4cccc(Cl)c4C)c3)CC2C)c1 (stereo not drawn) -17.7%, COC(=O)c1c(C)oc2ccc(N(C(=O)c3ccncc3)S(=O)(=O)c3ccc(OC)cc3)cc12 -94.2%, COc1ccc(OC(C)C(=O)NCc2nc(-c3ccc(Cl)cc3)no2)cc1 (stereo not drawn) -73.4%, CCCCOc1ccc(C(=O)Nc2ccc3c(c2)CCCN3C(=O)c2cccs2)cc1 -56.3%, COc1ccc(OC)c(-c2nnc3ccc(-c4ccc(OC)c(O[C@@H]5CCOC5)c4)nn23)c1 -32.3%, COc1ccc(-n2ccnc2SCC(=O)Nc2cccc(OC)c2)cc1 -49%, COc1ccc(S(=O)(=O)c2cc3cc(C(C)(C)C)cc(O)c3oc2=O)cc1 -42.7%, CCOC(=O)c1cccc(NC(=O)CCn2c(-c3ccc(F)cc3)cc(C(=O)OCC)c2C)c1 -25%, CCc1ccc(NC(=O)c2ccc(F)c(S(=O)(=O)NCc3ccc(Cl)c(Cl)c3)c2)cc1 -17.2%, Cc1cc(C)c(NS(=O)(=O)c2ccc(-c3cnc(C4CC4)o3)cc2)c(C)c1 -43.6%, O=C(Nc1ccc(F)cc1)C1CCN(S(=O)(=O)c2ccc3c(c2)CCCN3C(=O)C2CCC2)CC1 -39.7%, COC(=O)c1ccccc1NC(=O)Cn1nc(C(F)(F)F)c2c1CCCC2 -16.2%, Cc1c(C(=O)Nc2ccc(F)cc2)oc2ccc(S(=O)(=O)N3CCCCCC3)cc12 -29.7%, O=C(NCc1cccc(Cl)c1)C1CCCN(c2nn3cc(-c4ccc(F)cc4)nc3s2)C1 (stereo not drawn) -56.7%, Cc1oc(-c2ccc(Cl)cc2)nc1CN1CCCC(C(=O)NCCc2ccccc2)C1 (stereo not drawn) -92%, COc1ccc(NC(=O)CN2CCCN(S(=O)(=O)c3ccc(Br)cc3)CC2)c(OC)c1 -29.8%, COc1ccc(N(Cc2ccccc2)C(=O)c2nc(SC)ncc2Cl)cc1 -54%, Cc1ccc(CNS(=O)(=O)c2ccc(N3CCCCS3(=O)=O)cc2)cc1 -83.1%, Cc1ccc2onc(CC(=O)N3CCN(c4cc(Cl)ccc4C)CC3)c2c1 -8.46%
